Test results: ChEMBL document CHEMBL4513216, “Probing the Open Global Health Chemical Diversity Library for Multistage-Active Starting Points for Next-Generation Antimalarials” (ACS Infect Dis, 2020)
Screen size: about 69,000 compounds; about 8,600 (12%) showed an effect of 50% or more. The sample holds strong results, similar compounds and a random draw of the others, so the mix is not that of the screen.

System: Plasmodium berghei
Assay: Screen against P. berghei liver stage (PbLuc), transformed with Luciferase, at 10uM
Assay type: functional, HepG2
Details: tested at 10 uM

Compound	INHIBITION [%]
CCCC(O)CN1CC(C)(C)CN(C(=O)c2ccc(Cl)cc2)CC1=O (stereo unspecified)	46.4
O=C(Nc1cc(C(F)(F)F)c[nH]c1=O)N1CCSCC1	-43.6
CCC1C(=O)NCCN1c1ccnc(C(C)(C)C)n1 (stereo unspecified)	26.8
COc1ccc2c(c1)OC1(CCN(Cc3ccccc3C)CC1)CC2=O	5.56
CCN(CCCNc1ncnc2cc(F)c(F)cc12)S(C)(=O)=O	-4.93
O=C(NCC1CCN(Cc2cc3ccccc3[nH]2)C1)c1ccsc1 (stereo unspecified)	40.8
O=C1CCC2(CCN(Cc3ccc(F)cc3)CC2)N1Cc1ccccc1	46.6
Cc1cccnc1NC(=O)NCc1ccc(N2CCNC(=O)C2)cc1	21.7
CC(C)c1nc(CN2CCOC(Cn3cncn3)C2)no1 (stereo unspecified)	-15.5
COc1c(CNC2CCc3ccccc32)c(C(C)C)nn1C (stereo unspecified)	11.2
Cc1nccn1-c1ccc(C(C)NCCC(C)C)cc1 (stereo unspecified)	62.8
CCc1cnc(N2C[C@@H](NC(=O)c3cscn3)[C@H]3COC[C@H]32)nc1	-82.5
COCCN1C[C@@H]2CCCO[C@@H]2[C@H](NC(=O)c2cnccn2)C1	-17
CCc1nc(CN(C)CC(c2cccs2)N2CCOCC2)no1 (stereo unspecified)	36.4
COCCN1CCC2(CCCN(c3ncc(F)cn3)C2)C1 (stereo unspecified)	24.9
COc1ccc(OC)c(CNC2CCCN(c3cccnn3)C2)c1 (stereo unspecified)	30.5
COc1ccc(C2=CCN(C(=O)C3CC(=O)N(C4CC4)C3)CC2)cc1 (stereo unspecified)	40.3
CCc1cc(N2CCC(NCc3ccc(C)o3)CC2)ncn1	-24.9

Compound	INHIBITION [%]
O=C(c1ccc2[nH]ccc2c1)N1Cc2nc(CN3CCCCC3)oc2C1	50.7
CC(c1cccnc1)N1CCN(CCCC#N)CC1 (stereo unspecified)	41.4
CN1CCc2[nH]nc(C(=O)N3CCCC4(CC3)CNC(=O)O4)c2C1 (stereo unspecified)	46.1
Cc1cccc2c1cnn2CCC(=O)NCc1csc(C2CC2)n1	23.6
COCCC1COC2(CCN(C(=O)c3ccsc3)CC2)C1 (stereo unspecified)	57.9
COc1ccc(C(=O)N2C[C@@H](O)[C@H](NCc3cnc(C)cn3)C2)cc1	35.15
CN(C)CCN(C)S(=O)(=O)CC1CCOCC1	30.2
Cc1ccc(N2CCC(NCc3cnc(C4CCC4)s3)CC2)nc1	34.7
Cn1nnc(NCc2ccccc2OCc2ccc(Cl)cc2)n1	4.07
Cc1ccc(OCC(O)CNC(=O)C2(c3ccc(F)cc3)CC2)cc1 (stereo unspecified)	-26.1
O=C1NCCN(C(=O)c2cn3ccsc3n2)C1c1cccc(F)c1 (stereo unspecified)	43.6
CCC1=N[C@@]2(CC[C@@H]3CN(Cc4ccccc4F)C[C@@H]32)C(=O)N1	10.5
C[C@@H]1CN(c2nc(N)nc3c2CCC3)CC[C@@]1(O)C1CCC1	83.3
CC1(C)CC(n2cc3nc(N4CCCC4)[nH]cc-3c2=O)CC(C)(C)N1	64.8
CC(C)c1n[nH]c(C2CN(C(=O)c3cnccn3)CCO2)n1 (stereo unspecified)	48.4
O=C(CCn1nc(-c2cccs2)oc1=O)Nc1cccc(F)c1	31.9
Cc1nc(C)n(C2CCCN(C(=O)CCn3cncn3)C2)n1 (stereo unspecified)	14.9
CN(Cc1ccsc1)C(=O)CNC(=O)N1CCc2ccccc2C1	54.8
